This is an account of results in PubChem BioAssay (Tox21).

Inconclusive results are not listed. A call without a number means that no potency is given here. The source made the active and inactive calls. Calls come from the whole dose curve; as a rule, active = well fitted activation curve with a large enough effect in the repeat runs; inconclusive = weak or mixed curves; inactive = no such curve, though single readings can be large or run the other way.

In this experiment the target is Nuclear receptor subfamily 1 group I member 2 (Homo sapiens) (UniProt O75469). Kind of experiment: CYP3A4 induction through human pregnane X receptor (PXR) by small molecules, qHTS assay (AID 1346984). Note: nearly all actives have a fitted effect of over 40% in size. To be noted: DPX-2 HepG2 PXR, CYP3A4-luciferin luminescence, 24 h; series mostly up to 46.1 µM. In a few lines:
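Induction measured in HepG2-based DPX-2 cells co-expressing human PXR and a CYP3A4 promoter-driven luciferase. After a 24-hour compound exposure, cells received CYP3A4 luciferin substrate at 3uM final for 3 hours, and light output was then recorded.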
Consider `CCCCCCCCCC(=O)NO`, for which the Potency result was “inactive”.

Regarding `CCCCCCCCCCCCCCCC(=O)OC[C@H](COP(=O)([O-])OCC[N+](C)(C)C)OC(=O)CCCCCCCCCCCCCCC`, the Potency entry was “inactive”.

As for `CO/N=C(\C(=O)N[C@@H]1C(=O)N2C(C(=O)[O-])=C(C[n+]3ccc(N)n3CCO)CS[C@H]12)c1csc(N)n1`, the Potency entry is “inactive”.

For `CC(C)CCC[C@@H](C)[C@H]1CC[C@H]2[C@@H]3CC=C4C[C@@H](O)CC[C@]4(C)[C@H]3CC[C@]12C`, the Potency entry is “inactive”.

Regarding `CC[C@@H](C)[C@H](N)C(=O)O`, the Potency entry is “inactive”.

For the compound `CC12CCC(C1)C(C)(C)C2=O` (stereo not drawn), the Potency entry is “inactive”.

For `C[Se]CC[C@H](N)C(=O)O`, the Potency result is “inactive”.

`C[C@@H]1C(=O)NC2=Nc3cccc(Cl)c3CN21`: the Potency result was “inactive”.

As to `CCOc1ccc(S(=O)(=O)O)c2cccnc12`, the Potency result was “inactive”.

As for `COc1ccc(/C=C/C(=O)O)cc1`, the Potency result was “inactive”.

Turning to `Cc1cn([C@H]2C[C@H](O)[C@@H](CO)O2)c(=O)[nH]c1=O`, the Potency result is “inactive”.

In the case of `CN=C(N)NCCC[C@H](N)C(=O)O`, the Potency entry is “inactive”.

Turning to `C/C=C/C1=C(C(=O)O)N2C(=O)[C@@H](NC(=O)[C@H](N)c3ccc(O)cc3)[C@H]2SC1`, the Potency result is “inactive”.

On to `O=C(O)/C=C/C(=O)Nc1ccc(S(=O)(=O)Nc2nccs2)cc1`, for which the Potency entry was “inactive”.

As for `CC(=O)Nc1ccc(OC(C)=O)cc1`, the Potency entry is “inactive”.

`NC(=O)C1c2ccccc2CCc2ccccc21`: the Potency result was “inactive”.

As to `CC12CCC(C[N+](C)(CCC[N+](C)(C)C)C1)C2(C)C` (stereo not drawn), the Potency result is “inactive”.

Regarding `CCC1OC(=O)C[C@@H](O)[C@H](C)[C@@H](O[C@@H]2O[C@H](C)C[C@H](N(C)C)[C@H]2O)[C@@H](CC=O)C[C@@H](C)C(=O)/C=C/[C@]2(C)OC2C1C` (stereo partly drawn), the Potency entry is “inactive”.
